Measurements published in PubChem BioAssay (NCATS).
Records with an inconclusive call do not appear. A number with no mark means an inactive call. Calls of active or inactive are those of the source. Calls come from the whole dose curve; as a rule, active = well fitted inhibition curve with a large enough effect; inconclusive = small, poorly fitted or top-dose-only effect; inactive = no such curve, though single readings can be large or run the other way.

biological target: Cytochrome P450 2C19 (Homo sapiens) (UniProt P33261); experiment: qHTS Assay for Inhibitors and Substrates of Cytochrome P450 2C19 (AID 899); settings: recombinant CYP2C19, luciferin-H EGE luminescence; series mostly up to 11.4 µM; activity, negative = inhibition: at the top concentration; note: nearly all actives have a fitted effect of over 60% in size
Sequence (P33261 whole entry, looked up): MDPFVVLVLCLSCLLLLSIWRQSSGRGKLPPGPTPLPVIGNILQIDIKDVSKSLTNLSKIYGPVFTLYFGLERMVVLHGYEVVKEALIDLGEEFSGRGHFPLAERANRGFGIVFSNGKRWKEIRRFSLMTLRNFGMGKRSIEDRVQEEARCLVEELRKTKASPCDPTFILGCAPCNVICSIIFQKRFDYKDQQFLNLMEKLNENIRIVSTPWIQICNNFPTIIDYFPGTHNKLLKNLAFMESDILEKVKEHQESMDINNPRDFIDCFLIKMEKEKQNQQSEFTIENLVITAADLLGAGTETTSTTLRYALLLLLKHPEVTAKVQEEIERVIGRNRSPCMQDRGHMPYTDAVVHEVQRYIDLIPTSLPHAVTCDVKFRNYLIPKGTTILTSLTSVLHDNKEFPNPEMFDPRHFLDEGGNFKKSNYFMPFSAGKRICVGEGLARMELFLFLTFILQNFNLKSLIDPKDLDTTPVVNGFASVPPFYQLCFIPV
Summary of the method: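 Human CYP2C19 (5nM) with Luciferin-H EGE at 10uM (its KM) in 50mM KPO4 was preincubated with compound for 10 min at 37C. NADPH regeneration started a 60 min 37C reaction. Luciferin was read by luminescence, normalized to 57uM ketoconazole.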
% is set by controls: 0 for no effect and ±100 for the full control effect; potency is the fitted concentration of half-maximal effect.

| SMILES | activity, negative = inhibition | Potency |
| --- | --- | --- |
| CC(CC(=O)O)(CC(=O)O)c1ccccc1 | 62.3% | – |
| CC(CCC(=O)O)(c1ccc(O)cc1)c1ccc(O)cc1 | -2.62% | – |
| Nc1nc(N)nc(CCCCc2nc(N)nc(N)n2)n1 | 12.9% | – |
| c1ccc2cc(NCNc3ccc4ccccc4c3)ccc2c1 | – | 2510 nM (active) |
| COc1cc(O)c2c(O)c3c(c4c2c1[C@@]1(C4)C(C)=CCCC1(C)C)[C@H](O)[C@@]1(O)CC(=O)C(C(N)=O)=C(O)[C@]1(O)C3=O | – | 2510 nM (active) |
| CN(C)CCCN1c2ccc3ccccc3c2Sc2cccc(Cl)c21 | – | 5010 nM (active) |
| N=C1C=CC(=C(c2ccc(N)cc2)c2ccc(N)cc2)C=C1 | -32.5% | – |
| O=C(c1ccc([N+](=O)[O-])cc1)[C@@H](Br)[C@@H](Br)c1ccnc2ccccc12 | – | 1260 nM (active) |
